The compounds below were run against MAP kinase-activated protein kinase 3 (Homo sapiens) (UniProt Q16644). Details: at 1 µM.
Sequence of MAP kinase-activated protein kinase 3 (Homo sapiens) (Q16644 whole entry, looked up): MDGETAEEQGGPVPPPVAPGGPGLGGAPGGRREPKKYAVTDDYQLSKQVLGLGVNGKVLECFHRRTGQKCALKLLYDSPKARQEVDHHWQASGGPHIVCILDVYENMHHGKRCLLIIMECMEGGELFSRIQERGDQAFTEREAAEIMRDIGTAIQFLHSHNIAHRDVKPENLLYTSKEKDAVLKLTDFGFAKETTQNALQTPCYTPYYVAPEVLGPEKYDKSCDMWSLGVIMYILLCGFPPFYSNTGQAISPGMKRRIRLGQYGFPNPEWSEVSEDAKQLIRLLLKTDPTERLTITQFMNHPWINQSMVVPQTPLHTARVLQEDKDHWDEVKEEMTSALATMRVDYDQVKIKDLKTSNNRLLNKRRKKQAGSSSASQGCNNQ

Structure (SMILES)	residual activity
O=c1c2ccccc2[nH]c(=S)n1CCN1CCC(=C(c2ccc(F)cc2)c2ccc(F)cc2)CC1	89%
Oc1ccc(Nc2nc(-c3ccc(Cl)cc3)cs2)cc1	139%
O=C(Nc1cccc(Nc2nccc(Nc3cccc(C(F)(F)F)c3)n2)c1)C1CC1	122%
CCOc1cc2ncnc(Nc3cccc(Br)c3)c2cc1OCC	106%
c1ccc(-c2n[nH]c3c2oc2ccccc23)cc1	94%
CC(=O)c1ccc(N2CCOCC2)cc1O	131%
O=C1NC(=O)c2c1c1c3ccccc3[nH]c1n1cncc21	86%
COc1ccc2c(c1)c(C1=C(c3c[nH]c4ccccc34)C(=O)NC1=O)cn2CCCN(C)C	103%
O=c1c(-c2ccc(F)cc2)c(-c2ccncc2)[nH]n1-c1ccc(Cl)cc1	122%
CC(C)(C)n1nc(Cc2cccc3ccccc23)c2c(N)ncnc21	116%
O=Nc1c(-c2c(O)[nH]c3ccccc23)[nH]c2ccccc12	117%
O=C1c2ccccc2-c2nc3nnnn3nc21	105%
O=[N+]([O-])c1ccc(-c2nc(-c3ccc(F)cc3)c(-c3ccncc3)[nH]2)cc1	105%
CN(C)c1ccc(/C=C2\C(=O)Nc3ccccc32)cc1	101%
N#C/C(=C(\N)Sc1ccc(N)cc1)c1ccccc1C(F)(F)F	98%
Cn1c2ccccc2c2c3c(c4c5ccccc5n(CCC#N)c4c21)CNC3=O	131%
O=C1Nc2cc(Br)ccc2/C1=C1/Nc2ccccc2/C1=N\O	98%
Oc1n[nH]c2nnc(-c3c(-c4ccccc4)nn4ccccc34)cc12	98%

Structure (SMILES)	residual activity
O=C1NC(=O)c2cc(Nc3ccc(F)cc3)c(Nc3ccc(F)cc3)cc21	90%
Oc1c2ccccc2c2c3c(cccc13)N=N2	100%
O=C1NC(=O)c2c1c1c3ccccc3[nH]c1c1[nH]c3cc(Br)ccc3c21	87%
Nc1cccc(-c2cc3c(Oc4cccc(O)c4)ncnc3[nH]2)c1	126%
Cc1ccc(NC2=CC(=O)c3sc(C)nc3C2=O)cc1	85%
Nc1ncnc2[nH]nc(Nc3ccc(F)cc3)c12	107%
O=C(Nc1cccc(Nc2cc(Nc3cccc(C(F)(F)F)c3)ncn2)c1)C1CC1	90%
CCOC(=O)c1c(C)[nH]c(/C=C2\C(=O)Nc3ccccc32)c1C	98%
CCC(=O)Nc1ccc2ncnc(Nc3cccc(Br)c3)c2c1	89%
COc1cc2ncnc(Nc3ccc(Oc4ccccc4)cc3)c2cc1OC	118%
NCCNc1ncc(C(N)=O)c(Nc2cccc(C(F)(F)F)c2)n1	106%
Cn1nc2c3c(cccc31)C(=O)c1ccccc1-2	93%
CO[C@H]1C[C@@H]2CC[C@@H](C)[C@@](O)(O2)C(=O)C(=O)N2CCCC[C@H]2C(=O)O[C@H]([C@H](C)C[C@@H]2CC[C@@H](O)[C@H](OC)C2)CC(=O)[C@H](C)/C=C(\C)[C@@H](O)[C@@H](OC)C(=O)[C@H](C)C[C@H](C)/C=C/C=C/C=C/1C	103%
CN(C)CCCn1cc(C2=C(c3c[nH]c4ccccc34)C(=O)NC2=O)c2ccccc21	137%
O=C1NC(=O)/C(=C\c2ccc3nccnc3c2)S1	97%
CN[C@@H]1C[C@H]2O[C@@](C)([C@@H]1OC)n1c3ccccc3c3c4c(c5c6ccccc6n2c5c31)C(=O)NC4	101%
c1ccc2c(-c3ccncc3)c[nH]c2c1	103%
Nc1nc(Nc2ccc(S(N)(=O)=O)cc2)nn1C(=S)Nc1c(F)cccc1F	97%

— ChEMBL document CHEMBL2218924, “A broad activity screen in support of a chemogenomic map for kinase signalling research and drug discovery” (Biochem J, 2013)
